In PubChem BioAssay (NCATS):
Results filed as inconclusive are left out. Active and inactive are the calls of the source. Calls follow the shape of the dose curve; as a rule, active = well fitted inhibition curve with a large enough effect; inconclusive = small, poorly fitted or top-dose-only effect; inactive = no such curve, though single readings can be large or run the other way.

biological target: Rap guanine nucleotide exchange factor 3 (Homo sapiens) (UniProt O95398); assay: Confirmatory qHTS for antagonist of cAMP-regulated guanine nucleotide exchange factor 3 (EPAC1) (AID 1645880); conditions: EPAC1 Rap1B-BODIPY-GDP exchange, fluorescence; series mostly up to 115 µM; also: nearly all actives have a fitted effect of over 55% in size
Excerpt: Assay Provider (PI): Xiaodong Cheng Ph.D. The University of Texas Medical Branch, […], TX MLPCN Grant: NS066510 In multi-cellular eukaryotic organisms, the effects of cAMP are transduced by two ubiquitously-expressed intracellular cAMP receptors, the classic protein kinase A/cAMP-dependent protein kinase (PKA/cAPK) and the more recently discovered exchange protein directly activated by cAMP/cAMP-regulated guanine nucleotide exchange factor (EPAC/cAMP-GEF). Both PKA and EPAC are ubiquitously expressed in all tissues, and an increase in intracellular cAMP levels will lead to the activation of both PKA and EPAC. Therefore, careful dissections of the individual role and relative contribution of EPAC and PKA within the overall cAMP signaling in various model systems are critical for further elucidating the mechanism of cAMP signaling. To date no EPAC-specific antagonists and agonist, as well as isoform-specific agonists have been reported, and developing EPAC-specific pharmacological probes to determine the physiological functions that EPAC play in the overall cAMP-mediated signaling remains a major challenge within the research field. Furthermore, identified regulators of EPAC may lead to new mechanism-based therapeutic strategies specifically targeting the EPAC / cAMP-signaling components as EPAC has been implicated to play important roles in major human pathological conditions such as diabetes, heart disease, and cancer. This qHTS will be used to screen the Molecular Libraries Small Molecule Repository (MLSMR) as a concentration-titration series using the NCGC unique quantitative screening (qHTS) platform to find activators for EPAC1. In addition, this assay will also be used as a counterscreen for the EPAC2 qHTS. This fluorescent based assay is developed and validated for EPAC1 that measures exchange using EPAC effector Rap1 complex with BODIPY-GDP, a GDP analog with a tethered fluorophores. Activators are identified by monitoring the change in fluorescence signal as the exchanged free BODIPY-GDP has a reduced fluorescence compared to Rap1-bound BODIPY-GDP. Increase in signal (activation) is the desired outcome for the EPAC1 agonist while no activity in this assay is desired for the EPAC2 agonist counterscreen. Reference: [1] de Rooij, J., Zwartkruis, F. J., Verheijen, M. H., Cool, R. H., Nijman, S. M., Wittinghofer, A., and Bos, J.L. (1998) Nature 396, 474-477. Kawasaki, H., Springett, G. M., Mochizuki, N., Toki, S., Nakaya, M., Matsuda, M., Housman, D. E., and Graybiel, A. M. (1998) Science 282, 2275-2279.
Briefly, three uL of reagents (100 nM EPAC1, 250 nM RAP1B-BODIPY-GDP, 50 uM GDP) were dispensed into a 1536-well Greiner black solid-bottom medium binding assay plate. Controls and test compounds (23 nL) were transferred to the plate via a Kalypsys pin tool equipped with a 1536-pin array. The plates were centrifuged at 1,000 rpm for 15 seconds followed by 5 minute incubation at room temperature. The assay plates were read at 5 minute intervals for 30 minutes in the ViewLux plate reader using 480nm excitation and 540nm emission filters. The results were normalized to the […] positive control ATA and DMSO.
Potency is read from the fitted curve at half-maximal effect.

Sequence of Rap guanine nucleotide exchange factor 3 (Homo sapiens) (O95398 whole entry, looked up): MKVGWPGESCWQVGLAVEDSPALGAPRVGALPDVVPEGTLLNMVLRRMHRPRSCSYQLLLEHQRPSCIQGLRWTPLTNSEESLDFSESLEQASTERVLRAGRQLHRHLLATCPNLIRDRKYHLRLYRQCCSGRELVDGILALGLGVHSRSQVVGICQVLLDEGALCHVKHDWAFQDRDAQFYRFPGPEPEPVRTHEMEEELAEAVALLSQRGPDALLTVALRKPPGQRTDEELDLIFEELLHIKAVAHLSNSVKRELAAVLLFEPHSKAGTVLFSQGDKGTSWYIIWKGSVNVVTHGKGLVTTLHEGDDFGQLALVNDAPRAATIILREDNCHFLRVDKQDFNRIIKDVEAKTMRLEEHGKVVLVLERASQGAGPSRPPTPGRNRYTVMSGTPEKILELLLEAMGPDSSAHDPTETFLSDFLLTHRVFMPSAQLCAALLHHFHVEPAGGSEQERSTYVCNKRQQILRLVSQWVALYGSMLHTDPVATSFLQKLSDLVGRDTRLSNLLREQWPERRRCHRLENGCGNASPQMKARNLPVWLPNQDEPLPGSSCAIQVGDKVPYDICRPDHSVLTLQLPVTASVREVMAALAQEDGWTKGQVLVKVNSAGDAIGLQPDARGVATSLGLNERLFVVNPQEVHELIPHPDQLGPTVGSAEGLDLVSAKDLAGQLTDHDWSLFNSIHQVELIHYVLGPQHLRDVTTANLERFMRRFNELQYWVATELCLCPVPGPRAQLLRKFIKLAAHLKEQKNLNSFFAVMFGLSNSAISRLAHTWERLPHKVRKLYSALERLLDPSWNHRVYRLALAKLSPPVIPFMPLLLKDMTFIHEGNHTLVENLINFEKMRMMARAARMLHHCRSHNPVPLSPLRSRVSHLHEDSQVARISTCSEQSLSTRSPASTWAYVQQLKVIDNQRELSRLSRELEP

Potency, active:
CC(=O)Nc1ccc(C=NNc2ccc(S(=O)(=O)Nc3ccccc3C(=O)O)cc2[N+](=O)[O-])cc1 28.2 µM
COc1cc(/C=C2\SC(=S)N(NS(=O)(=O)c3ccc(C)cc3)C2=O)cc(OC)c1OC 26.9 µM
Cc1ccc2nc(N3C(=O)C(O)=C(C(=O)c4ccc(C)o4)C3c3cccc(O)c3)sc2c1 (stereo not given) 37.9 µM
Clc1ccc(CSc2nncn3c2cc2occc23)cc1 75.7 µM
Cc1ccc(NC(=O)c2cccc(NC(=O)/C=C/c3ccco3)c2)cc1C 39.8 µM
Cc1noc(NS(=O)(=O)c2ccc(NC(=O)CSc3nnc4c(n3)[nH]c3ccccc34)cc2)c1C 23.9 µM
O=c1[nH]c(/C=C/c2cccc([N+](=O)[O-])c2)c([N+](=O)[O-])c(=O)[nH]1 16.9 µM

Potency, inactive:
COc1ccc(C(=O)Nc2cc(OC)c(Cl)cc2OC)cc1
O=C1NC(=O)C2(N1)C(=O)c1cccc3cccc2c13 (stereo not given)
Cc1cc2ccccn2c1C(=O)c1ccc(C#N)cc1
CCCCN1C(=O)C(CC(=O)NC2CCCCC2)CC(C(=O)N2CCCCCC2)=C1C (stereo not given)
CCCN1C(=O)c2[nH]nc(-c3ccccc3)c2C1c1cccc(O)c1 (stereo not given)
CCOc1ccc(NCc2nc3ccccc3n2CCOc2ccccc2)cc1
Cc1ccc(S(=O)(=O)N2CCN(CC(=O)Nc3ccccc3C(=O)NC3CC3)CC2)cc1
CCOC(=O)C(Cc1ccc(NC(=O)/C(=C\c2ccccc2)NC(=O)c2ccccc2)cc1)N1C(=O)c2ccccc2C1=O (stereo not given)
Cc1nc(-c2cccc(NC(=O)Cc3ccccc3)c2)cs1
CCOC(=O)[C@@H](NC(=O)/C=C/[C@H]1O[C@@H](n2cc(C)c(=O)[nH]c2=O)C[C@@H]1O)C(C)C
Cn1c(=O)c2nc(SCC(=O)Nc3ccc(Cl)c(Cl)c3)n(C)c2n(C)c1=O
COc1cc(-c2c(CCO)sc3ccccc23)cc(OC)c1OC
CCOC(=O)C1C(=O)C=C(c2ccccc2)CC1c1ccccc1 (stereo not given)
COc1ncc(-c2c(-c3ccccc3OC)sc3ccccc23)cn1
CN1/C(=C\C=C2/SC(=S)NC2=O)C(C)(C)c2ccccc21
COC(=O)c1cc2sc(C)cc2n1Cc1cccc(OC)c1
Cc1nc(SCC(=O)N2CCCCCC2)[nH]c(=O)c1C
COCCCn1c(=N)c(C(=O)NCc2cccnc2)cc2c(=O)n3cc(C)ccc3nc21
CC(C)(C)c1cc(NC(=O)COC(=O)c2ccc(O)cc2O)n(-c2ccccc2)n1
COc1ccccc1N1CC(C(=O)Nc2cc(C(F)(F)F)ccc2N2CCCC2)CC1=O (stereo not given)
C/C(=C\C(=O)c1ccccc1)Nc1ccc(O)cc1
Cc1ccc2c(c1)CCCN2C(=O)c1cc(C)c(C)s1
CN(Cc1cccc2ncccc12)C(=O)c1cnn(-c2nccc(-c3ccccc3F)n2)c1C1CC1
COc1ccc(NC(=O)c2ccc(NC3=NC4CS(=O)(=O)CC4S3)cc2)cc1 (stereo not given)
CN(C)c1ccc(/C=C/C=C/c2ccnc3ccccc23)cc1
CCCCn1c(N)c(N(CCOC)C(=O)c2ccc(C)c(S(=O)(=O)N3CCCCC3)c2)c(=O)[nH]c1=O
Cc1ccc2[nH]cc(C(c3ccccc3)c3ccc(C)s3)c2c1 (stereo not given)
COc1ccc(C(=O)COC(=O)CCN2C(=O)C3CC=CCC3C2=O)c(OC)c1 (stereo not given)
O=C(CC[C@H]1O[C@@H](n2ccc(=O)[nH]c2=O)[C@H](O)[C@@H]1O)NCc1cccc2ccccc12
CCN(CC)C(=S)Oc1c(Cl)cccc1Cl
CCn1c(CSc2nc3ccccc3s2)nnc1SCC(=O)c1ccc(O)c(O)c1
Cc1cc(Cl)ccc1-n1c(CCC(=O)O)ccc1-c1cccs1
COC(=O)C(Cc1ccc(O)cc1)NC(=O)CCc1nc2ccccc2s1 (stereo not given)
